Measured values taken from PubChem BioAssay (NCI).
The panel holds about 83,000 compounds, 20% with a hit somewhere; the sample as a whole holds those more often.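 Treatment: one concentration, 48 hours, 96-well format. Scoring: percent growth, with anything below 10 considered active.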 Values without a mark were called inactive. Active and inactive are the calls of the source.

Columns and labels:
Test in all cases: NCI-60 one-dose screen, 48 h (100 = growth as untreated, 0 = no growth, -100 = all killed)
Details in all cases: 10 µM
[1] = tested on: DU-145 prostate
[2] = tested on: K-562 leukemia
[3] = tested on: MALME-3M melanoma
[4] = tested on: MDA-MB-231 breast
[5] = tested on: RXF 393 renal
[6] = tested on: SF-268 CNS
[7] = tested on: SF-295 CNS
[8] = tested on: SF-539 CNS
[9] = tested on: UACC-257 melanoma
[10] = tested on: M14 melanoma

Compound | growth [1] | growth [2] | growth [3] | growth [4] | growth [5] | growth [6] | growth [7] | growth [8] | growth [9] | growth [10]
N=C(N)c1ccc(-c2ccc(-c3cccs3)s2)nc1 | 64.4% | -14.9% (active) | 57.1% | 8.8% (active) | 30.8% | 70.1% | 7.11% (active) | 84.5% | 63.2% | 75%
CCOc1ccc(-n2cc(-c3ccc(N(C)C)cc3)[n+]3c2CCCCC3)cc1 | 25.7% | 9.14% (active) | 2.39% (active) | 19.4% | 39.7% | 29.1% | -14.7% (active) | 26.6% | -12.6% (active) | 10.4%
COc1cc(CSc2nc3ccc(Cl)cc3c(=O)n2-c2ccccc2)cc(OC)c1OC | 92.9% | 38.2% | 76.5% | 63% | 68.9% | 77.7% | 84.2% | 78.9% | 89.7% | 93.2%
COc1cc(-c2cc(-c3cc(OC)c(OC)c(OC)c3)nc3nc(N)[nH]c(=O)c23)ccc1Oc1ccnc2cc(Cl)ccc12 | 33.9% | 10.6% | 59% | 36.7% | -13% (active) | 47.2% | 93.5% | -59.7% (active) | 66.6% | 12.6%
CCCCCC(CCC)COC(=O)c1ccc(OC)cc1 (stereo not given) | 109% | 105% | 97.4% | 109% | 115% | 106% | 102% | 96.9% | 90.8% | 101%
CCOC(=S)Sc1ccc([N+](=O)[O-])cc1[N+](=O)[O-] | 95.5% | 7.81% (active) | 84.1% | 88.4% | 108% | 104% | 99.2% | 26.2% | 79.2% | 36.2%
C=CCOc1ccc2c(c1)CC[C@@H]1[C@@H]2CC[C@]2(C)C(=O)/C(=N/O)C[C@@H]12 | 21.8% | 19.5% | 74.4% | 9.69% (active) | 1.96% (active) | 43.8% | 78.7% | 86.6% | 76.5% | 61.3%
CC(C)C[C@H](NC(=O)Cn1ccc(Nc2ccccc2)cc1=O)B(O)O | 38.9% | 39.1% | -11.7% (active) | 48.9% | -16.7% (active) | 34.2% | 37.8% | -57.7% (active) | 7.65% (active) | 31.8%
C=CCNC(=S)NN | 92.5% | 52.4% | 79.7% | 90.9% | 105% | 95.8% | 88.8% | 95.1% | 50.7% | 97.9%
COc1nc2c(c(=O)[nH]1)C(c1ccc(Oc3ccnc4cc(Cl)ccc34)c(OC)c1)C=C(c1cc(OC)c(OC)c(OC)c1)N2 (stereo not given) | 95.1% | 87.8% | 109% | 80.8% | 106% | 103% | 99.1% | 108% | 92.2% | 98.8%
COc1cc(C2C=C(c3ccc(Cl)c(Cl)c3)N=C3SC(C)=CN32)cc(OC)c1OC (stereo not given) | 80.3% | 32.1% | 82.9% | 89% | 67.1% | 87.8% | 75.6% | 81% | 98.8% | 86.4%
COCc1cc2c(cc1Br)OCO2 | 112% | 107% | 98.6% | 110% | 107% | 100% | 99.1% | 95.5% | 101% | 100%
COCCOC(=O)NC(=O)Nc1ccc(C(=O)c2ccc(Cl)cc2)cc1 | 38.2% | 11.7% | 56.8% | 49.8% | 40% | 55.2% | 21.9% | 15.4% | 50.8% | 20.2%
C#CCNCCN1C(=O)c2ccc3c4c(ccc(c24)C1=O)C(=O)N(CCNCC#C)C3=O | 54.7% | 25% | -12.9% (active) | 58% | 52.1% | 47.9% | 27% | 47.7% | 14.4% | 32.6%
COc1ccc(-c2nc3sc(-c4ccccc4)c(-c4ccccc4)n3c2/C=C/c2ccc(F)cc2)cc1 | 103% | 107% | 96.6% | 86.7% | 89.4% | 97.8% | 97% | 92.1% | 99% | 83.1%
CCN(Cc1ccccc1)C1CCN(Cc2cc(Br)ccc2O)CC1 | 67.4% | 11.6% | 42.7% | 26.3% | 48.7% | 65.9% | 63.8% | 74.8% | 46.1% | 46.6%
N#Cc1ncc(-c2cc(F)ccc2F)c(NC2CCCCCC2)n1 | 97.8% | 90.2% | 114% | 60.7% | 82.8% | 60% | 69.1% | 79.7% | 81.8% | 104%
C=C1C(=O)O[C@H]2[C@H]1CC/C(COC(=O)OCCCCCOC(=O)OC/C1=C/CC[C@@]3(C)O[C@H]3[C@H]3OC(=O)C(=C)[C@@H]3CC1)=C\CC[C@@]1(C)O[C@@H]21 | -4.53% (active) | 1.11% (active) | -30.1% (active) | -87% (active) | -69.8% (active) | 7.62% (active) | 45.4% | -33.1% (active) | -87% (active) | -45.5% (active)
C[C@]12CC[C@H]3[C@@H](CC=C4C[C@@H](O)CC[C@@]43C)[C@@H]1CC[C@@H]2C(=O)C/C=N/O | 99.5% | 78.1% | 84% | 103% | 96.2% | 92.2% | 97.2% | 91.6% | 99.5% | 95.7%
COc1cc(-c2cc(-c3ccc(C)cc3)nc3nc(N)[nH]c(=O)c23)ccc1Oc1ccnc2cc(Cl)ccc12 | 87.7% | 74.4% | 104% | 66.6% | 77.8% | 77.4% | 101% | 103% | 90.1% | 101%
CC(C)OP(=O)(O)c1ncc(-c2ccc(C(F)(F)F)cc2)c(NC2CCCCCC2)n1 | 90.1% | 36.3% | 5.39% (active) | 89.9% | 90.1% | 75.6% | 11.5% | 92.4% | 28.6% | 53.7%
O=S(=O)(NCCO)c1ccc(OCCOc2ccc(S(=O)(=O)NCCO)cc2)cc1 | 107% | 106% | 87% | 89.6% | 102% | 102% | 98.1% | 94.4% | 95% | 102%
CS(=O)(=O)Nc1ccc(OCc2nnc(-c3ccc(Cl)cc3)o2)c(F)c1 | 101% | 100% | 111% | 85.7% | 108% | 98.9% | 94.1% | 85.1% | 99.6% | 99.3%
COc1ccc(Nc2nc(NCc3ccccc3)c3ccccc3n2)cc1 | 79.6% | 55.5% | 39.7% | 41% | 14.5% | 31.3% | 19.6% | 60.9% | 76.5% | 76.9%
CCc1ccc(-c2nnc(COc3ccc(-c4nc5cc(Cl)c(Cl)cc5[nH]4)cc3OC)o2)cc1 | 66.6% | 15.5% | 57.9% | 58% | 46% | 99.1% | 88.2% | 26.1% | 91.4% | 52.6%
COc1cccc(C(=O)NNc2nc(N3CCOCC3)nc(N3CCN(C(c4ccccc4)c4ccccc4)CC3)n2)c1 | 87.2% | 63.5% | 91.7% | 86.3% | 69.4% | 71.5% | 87.3% | 93.6% | 90.9% | 114%
COc1cc2c3c(cccc3c1)C(=O)N(CCN1CCCC1)C2=O | 15.1% | 4.01% (active) | -21.7% (active) | 29.1% | 10.9% | 28.2% | 40.2% | 30.1% | -10.4% (active) | 25.7%
